# Test results as given in PubChem BioAssay (Tox21).
# Records with an inconclusive call do not appear. Entries that show only a call come without a potency. The source holds several records for some structures; these can differ, active in one and inactive in another. Active and inactive are the calls of the source. Unless noted, calls follow the shape of the full dose curve.
# Tests used:
# [1] = Nuclear factor erythroid 2-related factor 2/antioxidant responsive element (Nrf2/ARE) small molecule agonists: qHTS cell viability counter screen in human keratinocytes (AID 1919968; active = well fitted curve in the direction sought with a large enough effect in the repeat runs; an effect the other way counts as inactive or inconclusive; also: nearly all actives have a fitted effect of over 55% in size; also: potency is read from the fitted curve at half-maximal effect)
# In short: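 Fluorescence read-out from CellTiter-Fluor after 1 h at 37 C. Wells held HaCaT-derived ARE-luciferase reporter cells (1,500/well) treated 23 h with DMSO-dissolved compounds. Run in the same wells as the luciferase agonist read.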
# [2] = Nuclear factor erythroid 2-related factor 2/antioxidant responsive element (Nrf2/ARE) small molecule agonists: luciferase reporter gene qHTS assay in human keratinocytes (AID 1919969); also: nearly all actives have a fitted effect of over 35% in size
# [3] = target: Gonadotropin-releasing hormone receptor (Homo sapiens) (UniProt P30968); experiment: Human gonadotropin-releasing hormone receptor (GnRHR) small molecule agonists, calcium flux assay in GnRHR-HEK293 cells (AID 1920063); also: nearly all actives have a fitted effect of over 35% in size
# In short: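 Calcium-dye fluorescence, Ex/Em=480/540, recorded every 1 sec over 3 min after compound addition to GnRHR-HEK293 cells. Cells had been seeded 18 hours earlier and dye-loaded for 1 hour at 37 C. Fifteen concentrations, triplicates.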
# [4] = target: KiSS-1 receptor (Homo sapiens) (UniProt Q969F8); experiment: Human kisspeptin (KISS1R) small molecule agonists, calcium flux assay in KISS1R-HEK293 cells (AID 1920064; active = well fitted curve in the direction sought with a large enough effect in the repeat runs; an effect the other way counts as inactive or inconclusive)
# In short: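 Calcium flux read-out: kinetic fluorescence at Ex/Em=480/540, 1 s intervals over 3 min, after pin-tool compound addition to dye-loaded KISS1R-HEK293 cells. Fifteen concentrations, triplicates.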
# [5] = G protein-coupled receptor (GPCR) small molecule agonists, calcium flux assay: HEK293 wild type cell line counter screen (AID 1920065)
# In short: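 Agonist mode; 18 h seeding at 37 C, 1 h dye load at 37 C; compounds pinned from DMSO, ATP as positive control; kinetic fluorescence 480/540 nm, 3 min, 1 s reads; 15 concentrations, triplicate.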
# [6] = p53 small molecule agonists, cell-based qHTS assay with human liver microsomes: qHTS cell viability counter screen (AID 1963579); also: nearly all actives have a fitted effect of over 45% in size
# In short: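 p53RE-bla cells, 4,000/well, dosed 5 hours after plating, with human liver microsomes (0.5 mg/mL final) plus NADPH (0.5 mg/mL final), 16 hours at 37 C. Viability read as CellTiter-Glo luminescence after 30 min at room temperature.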
# [7] = p53 small molecule agonists, cell-based qHTS assay with rat liver microsomes: qHTS cell viability counter screen (AID 1963580); also: nearly all actives have a fitted effect of over 45% in size; also: potency is read from the fitted curve at half-maximal effect
# In short: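 Cytotoxicity counter screen: intracellular ATP read by CellTiter-Glo luminescence in the p53 reporter wells. HCT-116 p53RE-bla cells were treated for 16 h at 37 C alongside rat liver microsomes and NADPH, each 0.5 mg/mL final.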
# [8] = p53 small molecule agonists, cell-based qHTS assay (AID 1963582; active = well fitted activation curve with a large enough effect in the signal ratio in the repeat runs, not every such curve was filed as active; the % refers to the signal ratio)
# In short: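 Fluorescence intensity read-out of a beta-lactamase reporter under a p53 response element. Cells were exposed to DMSO-dissolved compounds for 16 h at 37 C, then developed with FRET substrate for 2 h at RT.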
# [9] = target: 5-hydroxytryptamine receptor 2A (Homo sapiens) (UniProt P28223); experiment: 5-hydroxytryptamine receptor 2A (HTR2A) small molecule antagonists, cell-based qHTS assay (AID 1963586); also: nearly all actives have a fitted effect of over 45% in size
# In short: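 CHO cells stably expressing human HTR2A were plated for 18 h at 37 C, then loaded with calcium dye for 1 h. Compounds were preincubated 5 min at room temperature before DOI (4 nM solution) was added. Kinetic fluorescence was read for 3 min.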
# [10] = target: 5-hydroxytryptamine receptor 2A (Homo sapiens) (UniProt P28223); experiment: 5-hydroxytryptamine receptor 2A (HTR2A) small molecule agonists, cell-based qHTS assay (AID 1963587); also: nearly all actives have a fitted effect of over 30% in size
# In short: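 Kinetic calcium-flux fluorescence (2 min, 1 sec intervals) after compound addition in agonist mode. HTR2A-CHO cells were cultured 18 h, then dye-loaded 1 h at 37 C.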
# [11] = target: Muscarinic acetylcholine receptor M1 (Homo sapiens) (UniProt P11229); experiment: Cholinergic receptor muscarinic 1 (CHRM1) small molecule antagonists, cell-based qHTS assay (AID 1963588); also: nearly all actives have a fitted effect of over 40% in size
# In short: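 Compounds were tested at 15 concentrations in three independent runs. Dye-loaded CHRM1-CHO cells were exposed 5 min at room temperature before stimulation by acetylcholine added at 50nM. Intracellular calcium was read kinetically on FDSS for 3 min.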
# [12] = target: Muscarinic acetylcholine receptor M1 (Homo sapiens) (UniProt P11229); experiment: Cholinergic receptor muscarinic 1 (CHRM1) small molecule agonists, cell-based qHTS assay (AID 1963589); also: nearly all actives have a fitted effect of over 35% in size
# In short: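 Calcium flux read-out: kinetic fluorescence at 1 sec intervals after pin-tool compound addition to dye-loaded CHRM1-CHO cells (human M1). Agonist mode; 15 concentrations tested in triplicate independent runs.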
# [13] = cAMP Responsive Elements (CRE) small molecule agonists, cell-based qHTS assay (AID 1963590)
# In short: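 Beta-lactamase reporter readout: LiveBLAzer B/G FRET substrate, 2 h at room temperature, added after 3 h compound treatment of CRE-bla HEK 293T cells at 37 C/5% CO2.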
# [14] = cAMP Responsive Elements (CRE) small molecule antagonists, cell-based qHTS assay (AID 1963591; active = well fitted inhibition curve with a large enough effect in the signal ratio in the repeat runs, not every such curve was filed as active; the % refers to the signal ratio)
# In short: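 HEK293T CRE-bla; 18 h preincubation; compound pin-transfer; NKH477 0.25 uM final, 3 h, 37 C; LiveBLAzer FRET substrate 2 h RT.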
# [15] = target: Beta-2 adrenergic receptor (Homo sapiens) (UniProt P07550); experiment: Adrenergic beta2 receptor (ADRB2) small molecule antagonists, cell-based qHTS assay (AID 1963592); also: series mostly up to about 92 µM; nearly all actives have a fitted effect of over 50% in size
# In short: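 Assay format: CHO-ADRB2 cells, 18-20hr seeding at 37C/5% CO2, then compound plus 1nM isoproterenol agonist mix for 0.5hr RT. Homogeneous time-resolved fluorescence cAMP detection after 1hr, expressed as 665/615 nm ratio.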
# [16] = target: Beta-2 adrenergic receptor (Homo sapiens) (UniProt P07550); experiment: Adrenergic beta2 receptor (ADRB2) small molecule agonists, cell-based qHTS assay (AID 1963593);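 also: CHO cells stably overexpressing human ADRB2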
# In short: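 CHO cells stably over-expressing ADRB2 were plated overnight at 37C, then dosed with compounds plus a stimulation mix containing 100uM IBMX and 25uM Ro-20-1724 for 0.5hr at room temperature. cAMP was measured by HTRF competition, 1hr.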
# [17] = target: D(2) dopamine receptor (Homo sapiens) (UniProt P14416); experiment: Dopamine D2 receptor (DRD2) small molecule agonists, cell-based qHTS assay (AID 1963594); also: nearly all actives have a fitted effect of over 35% in size
# In short: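 cAMP accumulation in DRD2-HEK293 cells measured by HTRF after 1 h detection; compounds added 10 min before NKH477 (200nM […]) forskolin-analogue stimulation, 30 min at room temperature, with Ro20-1724 present at 0.1 mM final.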
# [18] = target: D(2) dopamine receptor (Homo sapiens) (UniProt P14416); experiment: Dopamine D2 receptor (DRD2) small molecule antagonists, cell-based qHTS assay (AID 1963595; active = well fitted inhibition curve with a large enough effect in the signal ratio in the repeat runs, with a control signal flat; the % refers to the signal ratio)
# In short: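 Stable D2 receptor HEK293 line, 24 h after seeding. Compound preincubated 10 min, then quinpirole (12 nM) with forskolin analogue NKH477 (200 nM), 30 min, room temperature. Detection by time-resolved FRET of cAMP.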
# [19] = p53 small molecule agonists, cell-based qHTS assay: qHTS cell viability counter screen (AID 1963581); also: nearly all actives have a fitted effect of over 45% in size
# In short: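 Cytotoxicity read-out: ATP-based luminescence (CellTiter-Glo, 30 min RT) measured in the same wells as the p53 reporter assay, HCT-116 p53RE-bla cells, 16 h compound exposure at 37 C.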
# [20] = p53 small molecule agonists, cell-based qHTS assay with rat liver microsomes (AID 1963578)
# In short: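 p53RE-bla cells, 4,000/well, pre-incubated 5 h, then given compounds plus rat liver microsomes (0.5 mg/mL final) and NADPH (0.5 mg/mL final). Incubation 16 h at 37 C; beta-lactamase reporter read by LiveBLAzer fluorescence after 2 h at room temperature.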
# Chain of D(2) dopamine receptor (Homo sapiens) (P14416 whole entry, looked up): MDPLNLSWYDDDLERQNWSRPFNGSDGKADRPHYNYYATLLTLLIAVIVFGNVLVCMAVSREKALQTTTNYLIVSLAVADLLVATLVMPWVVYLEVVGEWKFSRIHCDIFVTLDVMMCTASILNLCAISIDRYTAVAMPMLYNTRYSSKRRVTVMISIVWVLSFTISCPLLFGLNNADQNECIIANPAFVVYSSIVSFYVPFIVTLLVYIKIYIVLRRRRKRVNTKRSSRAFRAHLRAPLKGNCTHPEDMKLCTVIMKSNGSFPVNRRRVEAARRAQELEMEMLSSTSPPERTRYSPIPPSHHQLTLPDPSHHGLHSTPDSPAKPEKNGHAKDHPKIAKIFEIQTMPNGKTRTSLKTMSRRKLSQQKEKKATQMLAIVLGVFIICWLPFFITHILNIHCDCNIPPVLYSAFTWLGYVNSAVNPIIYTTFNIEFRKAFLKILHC
# Chain of Muscarinic acetylcholine receptor M1 (Homo sapiens) (P11229 whole entry, looked up): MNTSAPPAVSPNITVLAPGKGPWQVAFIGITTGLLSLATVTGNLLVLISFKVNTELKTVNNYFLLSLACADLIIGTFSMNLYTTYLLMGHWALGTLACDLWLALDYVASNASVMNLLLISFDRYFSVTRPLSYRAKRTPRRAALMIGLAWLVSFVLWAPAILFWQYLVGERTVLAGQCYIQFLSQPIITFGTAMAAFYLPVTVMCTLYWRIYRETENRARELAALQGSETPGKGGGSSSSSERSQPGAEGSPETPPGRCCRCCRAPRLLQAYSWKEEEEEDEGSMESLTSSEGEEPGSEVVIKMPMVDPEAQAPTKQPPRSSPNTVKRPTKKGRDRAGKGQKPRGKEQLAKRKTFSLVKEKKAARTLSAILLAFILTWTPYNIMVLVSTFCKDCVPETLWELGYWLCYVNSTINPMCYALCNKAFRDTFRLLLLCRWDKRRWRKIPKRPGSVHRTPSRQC
# Chain of Gonadotropin-releasing hormone receptor (Homo sapiens) (P30968 whole entry, looked up): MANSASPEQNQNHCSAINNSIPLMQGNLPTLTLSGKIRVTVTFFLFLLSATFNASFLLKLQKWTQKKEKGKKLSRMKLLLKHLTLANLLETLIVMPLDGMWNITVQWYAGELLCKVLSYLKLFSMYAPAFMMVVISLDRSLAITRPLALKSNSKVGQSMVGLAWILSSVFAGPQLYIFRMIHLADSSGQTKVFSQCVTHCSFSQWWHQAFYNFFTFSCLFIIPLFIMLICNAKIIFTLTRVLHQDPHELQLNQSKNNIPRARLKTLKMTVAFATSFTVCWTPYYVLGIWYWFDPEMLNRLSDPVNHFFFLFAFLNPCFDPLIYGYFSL
# Chain of KiSS-1 receptor (Homo sapiens) (Q969F8 whole entry, looked up): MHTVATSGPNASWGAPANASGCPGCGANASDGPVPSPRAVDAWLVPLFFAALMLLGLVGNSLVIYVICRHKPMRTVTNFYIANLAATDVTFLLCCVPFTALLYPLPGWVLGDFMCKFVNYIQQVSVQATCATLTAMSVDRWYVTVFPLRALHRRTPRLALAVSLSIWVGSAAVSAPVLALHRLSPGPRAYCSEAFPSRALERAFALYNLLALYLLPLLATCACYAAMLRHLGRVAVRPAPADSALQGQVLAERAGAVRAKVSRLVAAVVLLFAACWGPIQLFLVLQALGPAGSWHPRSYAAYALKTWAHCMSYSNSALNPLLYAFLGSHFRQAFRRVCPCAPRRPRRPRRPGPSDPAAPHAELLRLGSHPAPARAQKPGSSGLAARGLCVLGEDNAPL
# Chain of Beta-2 adrenergic receptor (Homo sapiens) (P07550 whole entry, looked up): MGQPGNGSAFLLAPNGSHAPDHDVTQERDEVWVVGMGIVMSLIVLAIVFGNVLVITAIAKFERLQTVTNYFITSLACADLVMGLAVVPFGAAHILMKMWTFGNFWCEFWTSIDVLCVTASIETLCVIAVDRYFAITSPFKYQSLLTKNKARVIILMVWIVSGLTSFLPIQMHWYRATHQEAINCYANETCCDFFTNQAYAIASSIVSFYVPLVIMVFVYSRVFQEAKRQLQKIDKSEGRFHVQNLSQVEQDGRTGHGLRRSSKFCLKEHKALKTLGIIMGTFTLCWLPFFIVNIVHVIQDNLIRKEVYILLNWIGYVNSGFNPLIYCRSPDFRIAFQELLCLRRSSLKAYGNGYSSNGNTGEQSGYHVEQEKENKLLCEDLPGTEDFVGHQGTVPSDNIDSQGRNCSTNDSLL
# Chain of 5-hydroxytryptamine receptor 2A (Homo sapiens) (P28223 whole entry, looked up): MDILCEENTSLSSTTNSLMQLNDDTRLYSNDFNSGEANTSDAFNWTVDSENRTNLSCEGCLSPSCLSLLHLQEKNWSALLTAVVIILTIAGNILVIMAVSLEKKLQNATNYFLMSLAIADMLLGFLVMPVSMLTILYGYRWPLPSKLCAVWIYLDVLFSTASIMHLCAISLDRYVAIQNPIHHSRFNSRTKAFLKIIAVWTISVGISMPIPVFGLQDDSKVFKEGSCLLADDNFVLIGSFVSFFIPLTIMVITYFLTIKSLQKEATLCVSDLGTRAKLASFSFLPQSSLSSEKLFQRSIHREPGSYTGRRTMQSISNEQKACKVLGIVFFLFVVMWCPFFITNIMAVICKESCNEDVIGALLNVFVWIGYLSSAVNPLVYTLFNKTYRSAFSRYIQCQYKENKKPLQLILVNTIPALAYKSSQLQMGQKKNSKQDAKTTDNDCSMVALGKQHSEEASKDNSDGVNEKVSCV
SMILES,Potency [1],Potency [2],Potency [3],Potency [4],Potency [5],Potency [6],Potency [7],Potency [8],Potency [9],Potency [10],Potency [11],Potency [12],Potency [13],Potency [14],Potency [15],Potency [16],Potency [17],Potency [18],Potency [19],Potency [20]
CCCc1ccccc1,inactive,inactive,inactive,inactive,inactive,inactive,inactive,inactive,inactive,inactive,inactive,inactive,inactive,inactive,inactive,inactive,inactive,inactive,–,–
O=[N+]([O-])c1cncn1CCN1CCOCC1,inactive,inactive,inactive,inactive,inactive,inactive,inactive,inactive,inactive,inactive,inactive,–,inactive,–,inactive,inactive,inactive,inactive,inactive,–
C1CSCCS1,inactive,inactive,inactive,inactive,inactive,inactive,inactive,inactive,inactive,inactive,inactive,inactive,inactive,inactive,inactive,inactive,inactive,inactive,–,–
c1cnccn1,inactive,inactive,inactive,inactive,inactive,inactive,inactive,inactive,inactive,inactive,inactive,inactive,inactive,inactive,inactive,–,inactive,inactive,inactive,–
COC(/C=C(\C)CCC=C(C)C)OC,inactive,inactive,inactive,inactive,inactive,inactive,inactive,inactive,inactive,inactive,–,inactive,inactive,inactive,inactive,–,inactive,inactive,inactive,–
CCCC(=O)OCC(COC(=O)CCC)OC(=O)CCC,inactive,inactive,inactive,inactive,inactive,inactive,inactive,–,inactive,inactive,inactive,inactive,inactive,inactive,inactive,inactive,inactive,inactive,inactive,–
O=C1NC(c2ccccc2)(c2ccccc2)C(=O)N1COP(=O)(O)O,inactive,inactive,inactive,inactive,inactive,inactive,inactive,inactive,inactive,inactive,inactive,inactive,inactive,inactive,–,inactive,inactive,inactive,inactive,–
C=C(C)C(=O)OCCNC(C)(C)C,inactive,inactive,inactive,inactive,inactive,inactive,inactive,inactive,inactive,inactive,–,–,inactive,–,inactive,inactive,inactive,inactive,inactive,–
COC(=O)c1ccc(C(=O)OC)cc1,2.47 µM (active) and inactive,inactive,inactive,inactive,inactive,–,18.5 µM (active) and inactive,inactive,inactive,inactive,inactive,inactive,inactive,inactive,inactive,–,inactive,inactive,inactive,inactive
CC(=O)c1cccc([N+](=O)[O-])c1,inactive,inactive,inactive,inactive,inactive,inactive,inactive,inactive,inactive,inactive,inactive,inactive,inactive,inactive,inactive,inactive,inactive,inactive,–,inactive
O=S1(=O)OC(c2ccc(O)cc2)(c2ccc(O)cc2)c2ccccc21,24.3 µM (active),inactive,inactive,inactive,inactive,inactive,inactive,–,inactive,inactive,inactive,inactive,inactive,inactive,inactive,inactive,inactive,inactive,inactive,–
C/C(=C(\CCO)SS/C(CCO)=C(\C)N(C=O)Cc1cnc(C)nc1N)N(C=O)Cc1cnc(C)nc1N,inactive,inactive,inactive,inactive,inactive,inactive,–,inactive,inactive,inactive,inactive,inactive,inactive,inactive,–,inactive,inactive,inactive,inactive,inactive
CCCC1O[C@@H]2C[C@H]3[C@@H]4CCC5=CC(=O)C=C[C@]5(C)[C@H]4[C@@H](O)C[C@]3(C)[C@]2(C(=O)CO)O1 (stereo not given in full),inactive,inactive,inactive,inactive,inactive,–,inactive,–,–,–,–,–,–,–,inactive,inactive,inactive,inactive,inactive,inactive
C[N+](C)(C)CC(O)CCl (stereo not given),inactive,inactive,inactive,inactive,inactive,inactive,inactive,inactive,inactive,inactive,inactive,–,inactive,inactive,inactive,–,inactive,inactive,inactive,–
Cc1ccc(C(C)C)cc1O,inactive,inactive,inactive,inactive,inactive,inactive,inactive,–,inactive,inactive,inactive,inactive,inactive,inactive,inactive,inactive,inactive,inactive,inactive,–
